The campaign covered roughly 2,300 compounds. About 330 (14%) showed activity.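 The calls were made as follows: active = median modified Z-score above 1.96; inactive = 1.96 or below.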 A selection follows.
These compounds were tested on HepG2 Srxn1-GFP reporter cells (+30 nM CDDO-Me) (assay: Srxn1-GFP intensity median modified Z-score relative to plate median; higher = stronger NRF2 / oxidative stress reporter activation, active = hit call of the paper). Conditions: 10 µM; exposure time: 24h.
Procedure, shortened: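 Each value is the replicate median of a per-plate modified Z-score for GFP intensity in HepG2 Srxn1-GFP BAC reporter cells. The cells (20,000 per well, 96-well plates, three replicate plates) received compound at 10 μM together with an NRF2 activator at 30 nM for 24 h, in ≤0.1% DMSO. Cytoplasmic GFP was quantified per cell from confocal images of formaldehyde-fixed, Hoechst-stained cells, leaving out images with fewer than 100 cells, and scaling used 1.4826 × median absolute deviation.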

SMILES	Srxn1-GFP intensity median modified Z-score
CN[C@H]1C[C@@H](N)[C@H](O)[C@@H](O[C@@H]2O[C@H](CO)[C@@H]3OC4(O[C@@H]3[C@@H]2O)O[C@H](C(N)CO)[C@H](O)[C@H](O)[C@H]4O)[C@@H]1O (stereo partly specified) [euspeclibcmpd1459]	-0.136 (inactive)
COc1c(O)c(C)c(C=CC(C)=CCC=C(C)CCC=C(C)CCC=C(C)CCC=C(C)CCC=C(C)CCC=C(C)CCC=C(C)CCC=C(C)CCC=C(C)C)c(O)c1OC [euspeclibcmpd1853]	-0.0742 (inactive)
CC1(C)O[C@@H]2CC3C4CC=C5CC(=O)C=C[C@]5(C)C4[C@@H](O)C[C@]3(C)[C@]2(C(=O)CO)O1 (stereo partly specified) [euspeclibcmpd859]	-0.247 (inactive)
CCCCC(=O)O[C@H]1CCC2C3CCc4cc(O)ccc4C3CC[C@@]21C (stereo partly specified) [euspeclibcmpd117]	-0.716 (inactive)
C#C[C@]1(OC(C)=O)CCC2C3CCC4=CC(=NO)CCC4C3CC[C@@]21CC (stereo partly specified) [euspeclibcmpd54]	-0.443 (inactive)
CCN(CC)CCOC(=O)c1ccc(N)cc1 [euspeclibcmpd248]	-0.882 (inactive)
O=C(Nc1cccc(Oc2cnccn2)c1)c1cc2cc(F)ccc2[nH]1	1.62 (inactive)
CN1CCN(C(c2ccccc2)c2ccccc2)CC1 [euspeclibcmpd77]	0.846 (inactive)
C[C@]12C=CC(=O)CC1=CCC1C2[C@@H](O)C[C@@]2(C)C1CC[C@]2(O)C(=O)CO (stereo partly specified) [euspeclibcmpd241]	-0.692 (inactive)
Cc1cc(=N)c2ccccc2n1CCCCCCCCCCn1c(C)cc(=N)c2ccccc21 [euspeclibcmpd1012]	10 (active)
CC(C)=CC1C(CO)C1(C)C (stereo unspecified) [euspeclibcmpd1789]	2.3 (active)
COc1cc([C@@H]2c3cc4c(cc3C(OC3O[C@@H]5COC(C)O[C@H]5[C@H](O)[C@H]3O)C3COC(=O)C32)OCO4)cc(OC)c1O (stereo partly drawn) [euspeclibcmpd356]	2.43 (active)
N=C(N)NCCCC(N)C(=O)O (stereo unspecified) [euspeclibcmpd695]	-0.363 (inactive)
C[C@H]1[C@H](OC(=O)CCC(=O)O)O[C@@H]2O[C@]3(C)CC[C@H]4[C@H](C)CC[C@@H]1[C@@]24OO3 [euspeclibcmpd985]	11 (active)
CCCc1nn(C)c2c(=O)nc(-c3cc(S(=O)(=O)N4CCN(C)CC4)ccc3OCC)[nH]c12 [euspeclibcmpd1008]	-0.649 (inactive)
CC=C(C1=CC(=O)C(OC)=CC1=O)c1ccc(OC)cc1 [euspeclibcmpd1441]	5.77 (active)

SMILES	Srxn1-GFP intensity median modified Z-score
CN[C@@H]1[C@H](OC2[C@H](O[C@H]3[C@H](O)[C@@H](O)[C@H](N=C(N)N)[C@@H](O)[C@@H]3N=C(N)N)O[C@@H](C)[C@]2(O)C=O)O[C@@H](CO)[C@H](O)[C@H]1O (stereo partly specified) [euspeclibcmpd270]	-0.445 (inactive)
O=C(OC[C@H]1O[C@H](OC(=O)c2cc(O)c(O)c(OC(=O)c3cc(O)c(O)c(O)c3)c2)[C@H](OC(=O)c2cc(O)c(O)c(OC(=O)c3cc(O)c(O)c(O)c3)c2)[C@@H](OC(=O)c2cc(O)c(O)c(OC(=O)c3cc(O)c(O)c(O)c3)c2)[C@@H]1OC(=O)c1cc(O)c(O)c(OC(=O)c2cc(O)c(O)c(O)c2)c1)c1cc(O)c(O)c(OC(=O)c2cc(O)c(O)c(O)c2)c1 [euspeclibcmpd649]	8.09 (active)
Cc1cc(=O)n(-c2ccccc2)[nH]1 [euspeclibcmpd1143]	-0.434 (inactive)
CCCCCC(CC(=O)O)C(=O)O (stereo unspecified) [euspeclibcmpd1642]	-0.141 (inactive)
COc1cc(C)c(C(=O)Oc2cc(C)c(C(=O)O)c(O)c2C)c(OC)c1C [euspeclibcmpd1550]	1.38 (inactive)
CCCc1nc(=N)c(C[n+]2ccccc2C)c[nH]1 [euspeclibcmpd493]	-0.6 (inactive)
C=C1CCC(c2cc(O)oc2O)C(=O)CCC2C1CC2(C)C (stereo not drawn) [euspeclibcmpd1822]	-0.357 (inactive)
COc1cc(O)c2c(=O)c(OC)c(-c3ccc(OC)c(OC)c3)oc2c1 [euspeclibcmpd1656]	-0.275 (inactive)
C=CCSCC(N)C(=O)O (stereo unspecified) [euspeclibcmpd1339]	-0.44 (inactive)
CCCCC(CC)CN1CN(CC(CC)CCCC)CC(C)(N)C1 (stereo not drawn) [euspeclibcmpd1036]	14.2 (active)
COC1C(O)C(O)C(O)[C@@H](O)C1O (stereo partly specified) [euspeclibcmpd1333]	-0.525 (inactive)
CC(=O)O[C@@H]1C[C@@]23C[C@@]24CC[C@H](O[C@@H]2OC[C@@H](O)[C@H](O)[C@H]2O)C(C)(C)C4CCC3[C@]2(C)C[C@@H]3OC4(C[C@@H](C)[C@@H]3[C@@]12C)O[C@H](O)[C@]1(C)O[C@H]41 (stereo partly specified) [euspeclibcmpd2415]	0.583 (inactive)
CC1(C)SC2C(NC(=O)C(C(=O)O)c3ccccc3)C(=O)N2C1C(=O)O (stereo unspecified) [euspeclibcmpd2333]	0.114 (inactive)
CCN(CC)CCNc1ccc(CO)c2sc3ccccc3c(=O)c12 [euspeclibcmpd550]	13.8 (active)
Cc1ccc(-n2c(C)cc(C(=O)Cn3ncc(Cl)c(Cl)c3=O)c2C)cc1	29 (active)
